The list is not random: actives were taken first. Their share in the collection is about 10%.
BAZ2B block: inhibitors of human BAZ2B bromodomain; Q9UIF8; actives 4.4% (n = 360,000); AlphaScreen BAZ2B-H3K14Ac peptide displacement; Potency, µM (titrated, usually from 114 µM), usual class: inhibitors; further: nearly all actives have a fitted effect of over 60% in size
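Complex of BAZ2B and biotin-H3K14Ac (50 nM apiece) forms over 30 min at RT, then faces library compounds up to 110 uM for another 30 min; AlphaScreen beads added, 20 min dark incubation, luminescence read.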
HP1b binding inh: HP1-beta chromodomain-methylated histone interaction inhibition; P83916; AlphaScreen HP1-beta / biotin-H3K9me3 peptide binding; Potency, µM (titrated, usually from 114 µM), usual class: inhibitors; actives 0.56% (n = 390,000); AID 540317; further: nearly all actives have a fitted effect of over 70% in size
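HP1-beta protein (50 nM final) preincubated 30 min at room temperature with biotinylated H3(1-18)K9me3 peptide (50 nM) in PBS pH 7.4, 0.01% Tween-20, then compound added for 30 min. AlphaScreen streptavidin donor/nickel chelate acceptor beads (10 ug/mL final), 30 min dark, luminescence read.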
Six1-Eya2 inh: inhibitors of human Six1/Eya2 interaction; Q15475+O00167; AlphaScreen GST-Six1/His-Eya2 binding, biochemical; active compounds read low; activity change, % (concentration not given with the values); actives 0.56% (n = 360,000); AID 651725; in the data active means activity change below about -65%; inconclusive means mostly about -30% to -63%
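AlphaScreen with GST-Six1 and His-Eya2 (5X mix: 250 nM and 500 nM), glutathione donor and nickel acceptor beads; buffer 50 mM Tris pH 8.0, 300 mM NaCl, 1 mM TCEP; 1 h at 37 C in the dark.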
JMJD2A Tudor inh: inhibitors of human JMJD2A Tudor domain. Potency, µM (highest dose often 114 µM), hits mostly inhibitors. AlphaScreen JMJD2A-Tudor / H3K4me3 peptide binding. O75164. actives 4.4% (n = 390,000). AID 504339; further: nearly all actives have a fitted effect of over 50% in size
CtBP-E1A blk: CtBP/E1A binding inhibition; AlphaScreen GST-E1A/His-CtBP binding, 1536-well; active compounds read low; activity change, % (concentration not given with the values); actives 0.49% (n = 340,000); AID 651724; in the data active means activity change below about -65%; inconclusive means mostly about -30% to -63%
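GST-E1A and His-tagged CtBP (125 nM each as 5X stock) were preincubated with pin-transferred compound for 2 h at 37 °C in the dark, then glutathione donor and nickel acceptor beads were added for 1 h before AlphaScreen reading.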
G9a block: inhibitors of human histone lysine methyltransferase G9a; Q96KQ7; G9a H3K9 monomethylation, AlphaScreen, 2 h; Potency, µM (series often up to 102 µM), most hits filed as inhibitors; actives 8.8% (n = 350,000); AID 504332; further: nearly all actives have a fitted effect of over 75% in size
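Quantitative HTS format: methyltransferase activity on a biotin-tagged H3K9 peptide is measured by AlphaScreen, using a rabbit anti-monomethyl-H3K9 antibody with streptavidin donor and anti-IgG acceptor beads. Final levels are 20 nM enzyme, 500 nM peptide, 20 uM SAM; 2 h RT.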
A number is an active result; i = inactive; ? = inconclusive; nt = no result given; [ ] = remark or other dose. Unless noted, the call rests on the fitted dose curve; in most records, active means well fitted inhibition curve with a large enough effect; inconclusive means small, poorly fitted or top-dose-only effect; inactive means no such curve, though single readings can be large or run the other way.

SMILES | BAZ2B block | HP1b binding inh | Six1-Eya2 inh | JMJD2A Tudor inh | CtBP-E1A blk | G9a block
CSc1ccc(-c2ccco2)nn1 | i | i | i | i | i | 32µM
COc1ccc(-c2nnc3n2N=C(c2ccc(OC)c(OC)c2)CS3)cc1 | nt | nt | nt | i | nt | nt
Cc1sc2nc(SCC(=O)NCc3ccco3)n(Cc3ccccc3)c(=O)c2c1C | i | i | i | i | i | 50µM
COc1ccc(Nc2nn(-c3ccc(OC(F)(F)F)cc3)nc2C(C)=O)cc1 | i | i | nt | i | nt | i
CC1CCC(C(C)C)C(OCC(O)C[N+]2(C)CCCCC2)C1 (stereo not drawn) | i | ? | i | i | i | 50µM
Nc1cc(S(=O)(=O)O)cc([N+](=O)[O-])c1O | ? | 35µM | i | 35µM | i | 45µM
CCC(=O)Nc1nnc(-c2ccco2)o1 | ? | i | i | 45µM | i | 22µM
CCc1cccc(NC(=O)CCS(=O)(=O)c2ccc3nc(C)sc3c2)c1 | i | i | nt | i | nt | 11.2µM
FC(F)(F)c1cccc(N2CCN(Cc3ccoc3)CC2)c1 | 50.1µM | ? | i | 3.55µM | i | ?
CCOc1ccccc1NC(=O)CN(CCc1ccccc1)S(=O)(=O)c1ccc(C)cc1 | i | i | nt | i | nt | i
CNC1(C)C2CCC(C2)C1(C)C (stereo not drawn) | nt | nt | nt | nt | nt | i
COc1cc(C(=O)Oc2ccc(C(=S)N3CCOCC3)cc2)cc(OC)c1OC | i | i | i | i | i | nt
Cc1ccc(S(=O)(=O)O/N=C2\CCCc3ccccc32)cc1 | i | i | i | i | i | i[12.7 µM]
O=[N+]([O-])c1ccc(N2CCCCCC2)c(S(=O)(=O)N2CCCCC2)c1 | ? | i | i | i[11.4 µM] | i | nt
CCCOc1ccc(/C(O)=C2/C(=O)C(=O)N(CCCN3CCOCC3)C2c2ccncc2)cc1 (stereo not drawn) | ? | nt | nt | nt | nt | 14µM
O=C(O)c1ccc(NC(=S)NC(=O)c2cccc(COc3ccccc3)c2)cc1 | i | i | i | i | i | 28µM
COc1ccc(NC(=O)CCNS(=O)(=O)c2ccc3c(c2)CCN3C(=O)C2CC2)cc1Cl | i | i | nt | i | nt | i
COc1ccccc1N1CCN(C(=O)c2cnn(-c3ccc(C)c(C)c3)c2C2CCN(C(=O)OC(C)(C)C)CC2)CC1 | i | i | nt | i | nt | ?
C=CCNc1nc(N)c([N+](=O)[O-])c(Nc2ccccc2OC)n1 | i | i | i | i | i | i
CCCCOc1ccc(/C(O)=C2/C(=O)C(=O)N(CCCOC)C2c2ccncc2)cc1 (stereo not drawn) | i | i | i | i | i | i[12.7 µM]
CCOc1cc(/C=C/C(=O)OCC(=O)NCc2ccco2)cc(Cl)c1OC | ? | i | i | ? | ? | 50µM
NC(=O)CC(NC(=O)c1cccc(Br)c1)c1ccc(NC2CCCCCCC2)c([N+](=O)[O-])c1 (stereo not drawn) | ? | i | i | ? | i | 20µM
CCc1ccccc1NC(=O)c1oc(=O)c2ccccc2c1-c1ccccc1 | i | i | nt | i | nt | i
C=CCn1c(SCc2nc3scc(-c4ccccc4)c3c(=O)[nH]2)nnc1-c1ccccc1F | i | i | i | i | i | i
O=C(NNC(=S)NC(=O)c1cccc([N+](=O)[O-])c1)c1ccc(Br)cc1 | i | i | i | i | i | 44.7µM
SMILES | BAZ2B block | HP1b binding inh | Six1-Eya2 inh | JMJD2A Tudor inh | CtBP-E1A blk | G9a block
Cc1ccc(NC(=O)c2sc(-n3nc(C)c(Cc4ccc5c(c4)OCO5)c3C)nc2C)cc1Cl | i | nt | nt | i | nt | i
COc1ccc(-c2n[nH]c(=S)n2/N=C/C=C/c2ccccc2OC)cc1 | i | i | i | 79µM | i | 1.3µM
COc1ccc(CNC(=O)c2sc(=S)n(-c3ccccc3)c2N)cc1 | i | ? | i | i | i | nt
COc1ccc(C(=O)Oc2ccc(C3NC(=O)c4c(sc5c4CCN(C)C5)N3)cc2OC)cc1 (stereo not drawn) | i | ? | nt | 56µM | nt | i
COc1ccccc1C1CC(=O)Oc2cc(O)ccc21 (stereo not drawn) | nt | i | i | ? | i | i
COc1ccc2[nH]c3c(=S)nc[nH]c3c2c1 | i | i | ? | 1.58µM | ? | 3.55µM
Cn1cnnc1SCC(=O)Nc1sc2c(c1C#N)CCCCC2 | i | i | i | i | i | 13µM

Compound activity from PubChem BioAssay.
